# Shown are actives, neighbours in structure and some others; about 21% of the full set was active somewhere.
# VP16 counter = VP16 counterscreen qHTS for inhibitors of ROR gamma transcriptional activity. Drosophila S2 Gal4-VP16 UAS-luciferase, luminescence, 20 h. Potency, µM (highest dose often 53.6 µM), for inactives: at the top dose activity, negative = inhibition, hits mostly inhibitors. actives 3.5% (n = 310,000);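 note: Gal4-VP16 expression switched on by copper sulfate through the metallothionein promoter; potency is the fitted concentration of half-maximal effect; nearly all actives have a fitted effect of over 50% in size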
# IL-1B inflam inh = qHTS for Inhibitors of Inflammasome Signaling: IL-1-beta AlphaLISA Primary Screen; actives 4.7% (n = 360,000); THP-1 LPS/ATP IL-1B secretion, AlphaLISA, 16 h; stronger effect = lower value; activity change, % at 57.5 µM; in the data active = activity change below about -50%; inconclusive = mostly about -30% to -49%
#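 THP-1 cells pretreated 1 hr with compounds (up to 57.5 uM final), then stimulated with LPS (250 ng/mL final) plus ATP (1.25 mM final); secreted IL-1B measured by AlphaLISA after 16 hr, decreased signal indicating inhibition.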
# TDP1 cell noCPT = qHTS for Inhibitors of human tyrosyl-DNA phosphodiesterase 1 (TDP1): qHTS in cells in absence of CPT | DT40 Tdp1-/- hTDP1 cells, no CPT, ATP luminescence, 48 h | Potency, µM (top dose mostly 46.2 µM), inactives show top-dose activity change, negative = growth inhibition, usual class: inhibitors | actives 15% (n = 420,000); note: potency is the fitted concentration of half-maximal effect; nearly all actives have a fitted effect of over 55% in size
#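 Readout: luminescence from CellTiter-Glo after 30 min in the dark at RT. Cells: DT40 Tdp1-/- with stable hTDP1, 400/well. Exposure: compounds alone, ≥48 hr, 37 °C.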
# TDP1 cell CPT = qHTS for Inhibitors of human tyrosyl-DNA phosphodiesterase 1 (TDP1): qHTS in cells in presence of CPT | chicken DT40 Tdp1-/-;hTDP1 cells + 20 nM CPT, ATP luminescence, 48 h | actives 12% (n = 420,000) | Potency, µM (top dose mostly 46.2 µM), inactives show at the highest dose activity change, negative = growth inhibition, actives largely listed as inhibitors | AID 686979, 2013; note: potency is the fitted concentration of half-maximal effect; nearly all actives have a fitted effect of over 55% in size
#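 Chicken DT40 Tdp1-/- cells complemented with human TDP1, 400 cells/well, exposed to compounds plus 20 nM camptothecin for at least 48 h at 37 C; viability read as ATP content by CellTiter-Glo luminescence.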
# RORgamma inh = qHTS for inhibitors of ROR gamma transcriptional activity | Nuclear receptor ROR-gamma (Mus musculus), P51450 | Drosophila S2 Gal4-RORgamma UAS-luciferase reporter, 20 h | Potency, µM (highest dose often 53.6 µM), without a hit: at the top dose activity change, negative = inhibition, most hits filed as inhibitors | actives 5.4% (n = 310,000) | AID 2551, 2010; note: potency is the fitted concentration of half-maximal effect; nearly all actives have a fitted effect of over 60% in size
# Target sequence (P51450 whole entry, looked up, the tested form may be a part): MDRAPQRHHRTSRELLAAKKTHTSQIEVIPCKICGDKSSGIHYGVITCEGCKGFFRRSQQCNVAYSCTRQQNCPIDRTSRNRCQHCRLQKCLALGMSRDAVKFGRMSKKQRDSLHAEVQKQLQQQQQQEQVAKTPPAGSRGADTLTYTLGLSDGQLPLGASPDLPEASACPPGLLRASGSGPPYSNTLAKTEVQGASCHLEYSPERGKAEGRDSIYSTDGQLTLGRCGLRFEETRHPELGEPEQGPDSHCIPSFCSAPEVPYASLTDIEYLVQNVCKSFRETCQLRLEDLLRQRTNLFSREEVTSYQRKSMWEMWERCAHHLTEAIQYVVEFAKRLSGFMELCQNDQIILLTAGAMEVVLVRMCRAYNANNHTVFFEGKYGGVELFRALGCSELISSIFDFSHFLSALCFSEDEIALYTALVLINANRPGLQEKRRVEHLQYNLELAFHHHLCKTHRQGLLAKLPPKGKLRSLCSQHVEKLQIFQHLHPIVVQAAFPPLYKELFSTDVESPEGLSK
#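 Drosophila S2 cells stably expressing Gal4-DBD/mouse RORγ fusion under metallothionein promoter plus UAS-luciferase; compound 1 h, then 700 uM CuSO4 induction for 20 h at ambient temperature; inhibition read as reduced luminescence.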
# ELG1 repair inh = qHTS screen for small molecules that inhibit ELG1-dependent DNA repair in human embryonic kidney (HEK293T) cells expressing luciferase-tagged ELG1. Potency, µM (doses to about 46.1 µM), for the others: top-dose activity change, negative = inhibition, usual class: inhibitors. HEK293T ELG1-luciferase reporter, luminescence, 16 h; DNA damage induced by 5-fluorouridine. actives 2.3% (n = 330,000); note: potency is the fitted concentration of half-maximal effect; nearly all actives have a fitted effect of over 55% in size
#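 Step one: seed 2,000 cells per well. Step two: pin-transfer compound or DMSO alongside 5-fluorouridine. Step three: incubate 16 hr, 37 °C, 5% CO2. Step four: add ONE-Glo, wait 30 min, read luminescence.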
# An asterisk follows results filed as active; ? = inconclusive; . = no result given; [ ] = remark or other dose. Unless noted, calls come from the whole dose curve; as a rule, active = well fitted curve in the direction sought with a large enough effect; inconclusive = small, poorly fitted or top-dose-only effect, or another doubt; inactive = no such curve, though single readings can be large; an effect the other way counts as inactive or inconclusive. % is set by controls: 0 for no effect and ±100 for the full control effect.
SMILES,VP16 counter,IL-1B inflam inh,TDP1 cell noCPT,TDP1 cell CPT,RORgamma inh,ELG1 repair inh
CSCCC(NS(=O)(=O)c1ccccc1)C(=O)OC(C)C(=O)Nc1ccc(Cl)cn1 (stereo not given),.,57,17%,-2%,.,3%
COc1ccc(CN2CCc3c(c(=O)n4ncc(C(=O)N5CCN(c6ccc(F)cc6)CC5)c4n3C)C2)cc1,.,.,1.8µM*,2.3µM*,.,.
CCCN1CNc2c(c(=O)[nH]c(=S)n2CCCc2ccccc2)C1,.,.,13µM*,?,.,.
CCc1nnc(NC(=O)c2cc(=O)c3cc(C)c(C)cc3o2)s1,.,.,-11%,-14%,.,.
O=[N+]([O-])c1ccc(-c2nn(-c3ccccc3)cc2/C=N/n2c(-c3ccncc3)n[nH]c2=S)cc1,-2%,17,18µM*,?,0%,?
C=C1CCN(c2ccc(C(=O)NCCC)cc2[N+](=O)[O-])CC1,.,-55*,16µM*,16µM*,.,.
CCn1c(=O)c2cc(C(=O)NCc3cccs3)sc2c2ccccc21,8%,-14,?,3%,3%,-2%
Cc1ccc(S(=O)(=O)N(C)CC(=O)NCC(=O)Nc2ccc(F)c(F)c2F)cc1,.,4,?,-19%,.,-1%
COC(=O)c1cc(=O)nc(NN=C2CCCCC2)s1,.,10,1%,1%,.,.
COc1cccc(-c2cc(C(=O)Nc3ccccc3)c3ccccc3n2)c1,.,22,6.5µM*,?,.,.
CSc1ccccc1C(=O)N1CCOCC1,2%,11,0%,-6%,-37%,-7%
CCOc1ccccc1CNC(=O)Cn1ccc2cc(S(=O)(=O)N3CCC(C)CC3)ccc21,?,-26,21µM*,?,1%,-11%
COC(=O)C(C)NC(=O)C12CC3CC(C1)CC(c1ccc(C)cc1)(C3)C2 (stereo not given),0%,19,-27%,?,3%,-1%
O=C(NC1CCSC1=O)c1cccc(C(=O)NC2CCSC2=O)c1 (stereo not given),4%,0,-14%,-15%,-14%,1%
CCN1CCN(C(c2ccccc2)c2nnnn2C(C)(C)C)CC1 (stereo not given),.,0,2%,-4%,.,.
CC(CC(=O)Nc1ccc(F)cc1)S(=O)(=O)c1cc2c3c(c1)CCN3C(=O)CC2 (stereo not given),.,.,-21%,-22%,.,.
Cc1onc(-c2ccccc2)c1C(=O)N1CCC(C)(C(=O)NS(=O)(=O)C2CC2)C1 (stereo not given),.,16,17%,11%,.,.
CCOC(=O)c1ccccc1N/C=C/C(=O)c1cccs1,-18%,23,21µM*,?,?,6%
Cc1c(C)n(CC(O)CN2C(=O)c3ccccc3S2(=O)=O)c2ccccc12 (stereo not given),-2%,15,3%,-7%,14%,-23%
Cc1ccc(C)c(OCCCN2CCc3ccccc3C2)c1,-19%,7,?,12µM*,-41%,-12%
CCOc1ccc(NC(=O)Cn2nnc(C(=O)NCc3cccs3)c2N)cc1,-8%,66,15%,-14%,-3%,28%
COc1cc(OC)c(-c2oc3ccccc3c(=O)c2O)c(OC)c1,.,9,7.3µM*,8.2µM*,.,.
CC(NS(=O)(=O)c1ccc(OCC(=O)NCc2ccncc2)cc1)c1ccccc1 (stereo not given),2%,32,9%,4%,-3%,8%
Fc1cccc(Nc2c3c(nc4ccccc24)CCC3)c1,-14%,?,26µM*,?,10%,-2%
C=CC[n+]1c(-c2ccccc2)csc1NC(C)(C)C,-3%,-19,-24%,5%,-13%,0%
SMILES,VP16 counter,IL-1B inflam inh,TDP1 cell noCPT,TDP1 cell CPT,RORgamma inh,ELG1 repair inh
Cc1cc([N+](=O)[O-])nn1CC(=O)NNC(=S)Nc1ccc(Cl)cc1,?,0,-4%,-6%,16µM*,-5%
C[C@H]1COc2cccc(N3CCC[C@@H]3CO)c2S(=O)(=O)N1,.,19,-16%,4%,.,.
O=C(NC1CCCCC1)c1cc2ccccc2cc1O,-3%,-3,-30%,-24%,26%,22%
COc1cccc(C(O)c2ncc(-c3ccc(C(F)(F)F)cc3)[nH]2)c1 (stereo not given),.,11,?,?,.,.
CCc1nnc(NC(=O)CSCc2cc(=O)c3ccc(C)cc3[nH]2)s1,.,.,-2%,-1%,.,.
NC(=S)Nn1c(-c2ccccc2)nc2ccccc2c1=O,-10%,12,0%,1%,-19%,12%
Cc1ccc(N=CNc2ccc(C)cc2C)c(C)c1,1%,45,2%,-1%,9%,-6%
COc1ccc(Cn2c(CO)cnc2SCC(=O)NCc2ccco2)cc1,.,.,7%,3%,.,.
Cc1nn(-c2ccccn2)c(N)c1N=O,?,7,-16%,-4%,11µM*,0%
Cc1ccc(CNC(=O)C2CCCN(S(=O)(=O)c3ccc4c(ccn4C)c3)C2)cc1 (stereo not given),.,.,-6%,-11%,.,.
Clc1ccc(OCCN2CCOCC2)cc1Cl,4%,-7,-12%,-9%,14%,?
O=c1[nH][nH]c(-c2ccccc2O)c1C(C[N+](=O)[O-])c1ccccc1 (stereo not given),?,2,5.2µM*,4.6µM*,-14%[10 µM],6%
O=C1C2C3c4ccccc4C(c4ccccc43)[C@@H]2C(=O)N1c1ccccn1 (stereo not given in full),-4%,10,21µM*,?,-13%,-28%
C=CCN(C(=O)CCc1ccccc1OC)c1nc(-c2ccc(S(C)(=O)=O)cc2)cs1,-5%,-57*,9.2µM*,16µM*,?,?
Cc1c(=O)n(OCc2ccc(Cl)cc2)c2ccccc2[n+]1[O-],-17%[10 µM],16,6.5µM*,-10%,-1%,-11%
O=C(/C=C/c1ccco1)NC(=S)Nc1ccc(O)c(-c2nc3ccccc3s2)c1,2µM*,26,21µM*,18µM*,2µM*,?
COCCn1c(C)cc(O)c(C(c2ccccc2)N2CCN(c3ccccc3F)CC2)c1=O (stereo not given),.,.,-1%,-11%,.,.
Cc1ccc(-c2cc(C(=O)Nc3nccs3)c3ccccc3n2)c(C)c1,6.3µM*,3,13µM*,13µM*,4.5µM*,13µM*
